Shown are actives, neighbours in structure and some others; about 12% of the full set was active somewhere.
HP1b binding inh: HTS for Inhibitors of HP1-beta Chromodomain Interactions with Methylated Histone Tails; Chromobox protein homolog 1 (Homo sapiens), P83916; AlphaScreen HP1-beta / biotin-H3K9me3 peptide binding; Potency, µM (top dose mostly 114 µM), inactives show at the top dose activity change, negative = inhibition, actives largely listed as inhibitors; actives 0.56% (n = 390,000); AID 540317, 2011; note: potency is the fitted concentration of half-maximal effect; nearly all actives have a fitted effect of over 70% in size
Target sequence (P83916 whole entry, looked up): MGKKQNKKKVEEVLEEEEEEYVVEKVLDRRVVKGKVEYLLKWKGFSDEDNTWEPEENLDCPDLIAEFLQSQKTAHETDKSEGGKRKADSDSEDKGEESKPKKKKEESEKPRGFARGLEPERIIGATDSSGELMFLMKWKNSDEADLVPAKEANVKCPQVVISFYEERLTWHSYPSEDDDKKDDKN
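HP1-beta protein (50 nM final) preincubated 30 min at room temperature with biotinylated H3(1-18)K9me3 peptide (50 nM) in PBS pH 7.4, 0.01% Tween-20, then compound added for 30 min. AlphaScreen streptavidin donor/nickel chelate acceptor beads (10 ug/mL final), 30 min dark, luminescence read.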
G9a block: qHTS Assay for Inhibitors of Histone Lysine Methyltransferase G9a; Potency, µM (titrated, usually from 102 µM), for the others: top-dose activity, negative = inhibition, hits mostly inhibitors; AID 504332, 2011; actives 8.8% (n = 350,000); G9a H3K9 monomethylation, AlphaScreen, 2 h; note: potency is the fitted concentration of half-maximal effect; % is set by controls: 0 for no effect and ±100 for the full control effect; nearly all actives have a fitted effect of over 75% in size
Target sequence (Q96KQ7 913-1193 limits assumed): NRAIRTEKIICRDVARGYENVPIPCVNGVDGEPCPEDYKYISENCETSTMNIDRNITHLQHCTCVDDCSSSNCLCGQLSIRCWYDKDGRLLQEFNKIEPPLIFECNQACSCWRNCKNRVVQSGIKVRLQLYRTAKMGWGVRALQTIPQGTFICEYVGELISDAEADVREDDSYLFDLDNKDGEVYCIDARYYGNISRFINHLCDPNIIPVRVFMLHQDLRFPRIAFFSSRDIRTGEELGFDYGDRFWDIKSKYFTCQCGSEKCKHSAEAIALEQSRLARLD
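Step 1: enzyme (final 20 nM) with compound, 15 min RT. Step 2: substrate peptide 500 nM and SAM 20 uM, 2 h RT. Step 3: anti-H3K9me1 antibody and AlphaScreen beads, 10 min, then plate read.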
PI5P4Ka inh: qHTS for Inhibitors of phosphatidylinositol 5-phosphate 4-kinase (PI5P4K); PI5P4Kalpha enzyme, ADP-Glo luminescence, 60 min; stronger effect = lower value; Phosphatidylinositol 5-phosphate 4-kinase type-2 alpha (Homo sapiens), P48426; actives 1.2% (n = 330,000); AID 652105, 2013; max response, %; active = max response of -50% or lower; inconclusive = between -30% and -50%; inactive = -30% or higher; note: value at the top dose of about 77 µM; % is set by controls: 0 for no effect and ±100 for the full control effect
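Reactions run in 0.038 M HEPES pH 7.4, 0.28 mM EGTA, 0.1% CHAPS and 5% DMSO, with PI5P4Kalpha, substrate, compound and 5 microM ATP final, one hour at room temperature. Readout is ADP-Glo luminescence.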
BAZ2B inh: qHTS Assay for Inhibitors of BAZ2B; actives 4.4% (n = 360,000); Bromodomain adjacent to zinc finger domain protein 2B (Homo sapiens), Q9UIF8; AID 504333, 2011; AlphaScreen BAZ2B-H3K14Ac peptide displacement; Potency, µM (series often up to 114 µM), for the others: top-dose activity change, negative = inhibition, most hits filed as inhibitors; note: potency is the fitted concentration of half-maximal effect; % is set by controls: 0 for no effect and ±100 for the full control effect; nearly all actives have a fitted effect of over 60% in size
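Complex of BAZ2B and biotin-H3K14Ac (50 nM apiece) forms over 30 min at RT, then faces library compounds up to 110 uM for another 30 min; AlphaScreen beads added, 20 min dark incubation, luminescence read.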
PLK1 PBD inh: qHTS for Inhibitors of PLK1-PDB (polo-like kinase 1 - polo-box domain): Primary Screen; AID 720504, 2013; Serine/threonine-protein kinase PLK1 (Homo sapiens), P53350; actives 2.8% (n = 360,000); Plk1 PBD binding of FITC phosphopeptide, fluorescence polarization; Potency, µM, for the others: max response, negative = inhibition, usual class: inhibitors; note: potency is the fitted concentration of half-maximal effect; series mostly up to about 57 µM; % is set by controls: 0 for no effect and ±100 for the full control effect; nearly all actives have a fitted effect of over 65% in size
JMJD2A Tudor inh: qHTS Assay for Inhibitors of JMJD2A-Tudor Domain. Lysine-specific demethylase 4A (Homo sapiens), O75164. AlphaScreen JMJD2A-Tudor / H3K4me3 peptide binding. Potency, µM (titrated, usually from 114 µM), for inactives: top-dose activity change, negative = inhibition, most hits filed as inhibitors. actives 4.4% (n = 390,000); note: potency is the fitted concentration of half-maximal effect; % is set by controls: 0 for no effect and ±100 for the full control effect; nearly all actives have a fitted effect of over 50% in size
Active calls of the source: *; ? = inconclusive; nt = no result given; [ ] = remark or other dose. Unless noted, calls come from the whole dose curve; as a rule, active = well fitted curve in the direction sought with a large enough effect; inconclusive = small, poorly fitted or top-dose-only effect, or another doubt; inactive = no such curve, though single readings can be large; an effect the other way counts as inactive or inconclusive.

SMILES	HP1b binding inh	G9a block	PI5P4Ka inh	BAZ2B inh	PLK1 PBD inh	JMJD2A Tudor inh
CCOc1c(Br)cc(/C=N\NC(=O)c2ccccc2)cc1OC	27%	6%[59 µM]	3	3%	-5%	-15%
CC(=O)N(C)c1ccc(NC(=O)Cc2cccs2)cc1	43%	?	?	-27%	-7%	-6%
O=c1[nH]c(=O)c2[nH]c(=S)[nH]c2[nH]1	10µM*	nt	-86*	nt	8.4µM*	2.5µM*
COc1cc(OC)c(-c2sc(Nc3ccccc3)n[n+]2-c2ccc(F)cc2)cc1OC	41%	-21%	0	-7%	-12%	-12%
Nc1nc(SCC(=O)Nc2ccc(Cl)cn2)n[nH]1	?	-30%	1	-10%	30µM*	-17%[11.4 µM]
CC1=C(C#N)C(=O)N(C2CCS(=O)(=O)C2)C(=O)/C1=C\c1ccc(C)o1 (stereo not drawn)	nt	20µM*	nt	45µM*	nt	nt
Cc1cc(NC(=O)C2CCN(S(=O)(=O)c3ccc4[nH]c(=O)oc4c3)CC2)ccc1Br	13%	5%[59 µM]	nt	-9%	nt	-17%
CN1C(=S)N(c2ccccc2)C(=O)/C1=C/c1ccco1	6%	10µM*	3	-34%	1%	-28%
CCOc1ccc(-c2nnc(SCC(=O)Nc3ccc(C)cc3Cl)o2)cc1	58%	?	nt	-19%	nt	-25%
OC(c1cccc(Cl)c1)c1nc(-c2ccc(Cl)cc2)cs1 (stereo not drawn)	nt	nt	6	nt	-8%	nt
C/C=C/c1ccc(OCCCCn2cncn2)c(OC)c1	-59%	?	-7	32µM*	-1%	7.1µM*
O=C1CCCC(O)=C1N=Nc1cccc(C(=O)O)c1	-26%	28µM*	?	nt	-21%	89µM*
Cc1c(Cl)cnc(NC(=O)COC(=O)/C=C/c2ccco2)c1Cl	-4%	45µM*	-56*	50µM*	-26%	?
CC(=O)Nc1ccc(OCCOc2ccc(/C=C3/C(=N)N4C=CSC4=NC3=O)cc2)cc1	0%	?	?	3%	3.4µM*	-14%
COc1ccc(C(=S)N2CCOCC2)cc1OC(=O)c1ccccc1	?	10µM*	-1	-38%	27µM*	-35%
COC(=O)c1cc(OC)c(OC)cc1NC(=O)c1ccc2c(c1)CCN2S(C)(=O)=O	25%	1%[59 µM]	nt	-5%	nt	-16%
CC/C(=C\c1ccc(N(C)C)cc1)c1ccncc1	?	nt	0	nt	-12%	22µM*
CC1C(O)=C(c2ccccc2)P(=O)(Cc2ccccc2)C1C (stereo not drawn)	nt	nt	-2	nt	-10%	nt
CCCN1C(=O)/C(=C/c2ccc(C)s2)SC1=Nc1ccc(OC)cc1	-18%	-49%	15	?	2%	?
Cc1nc(SCC(=O)NCc2ccco2)nc(C)c1C	24%	?	nt	0%	-6%	-11%
Cc1ccc(CNC(=O)CCCC(=O)Nc2cc(C)on2)cc1	?	nt	-29	-7%	15µM*	16µM*
CC(=O)[C@@H]1[C@@H]2C(=O)N(Cc3ccccc3)C(=O)[C@@H]2C2c3ccccc3C=CN21 (stereo partly drawn)	-2%	2.8µM*	nt	-30%	19µM*	?
COc1cccc(C2/C(=C(/O)c3ccc4c(c3)CC(C)O4)C(=O)C(=O)N2c2nnc(C)s2)c1 (stereo not drawn)	8%	40µM*	-4	-25%	?	-34%

Assay outcomes as filed in PubChem.
